The text below walks through data of PubChem BioAssay (Tox21).

Assay [1] addresses Retinoic acid receptor RXR-alpha (Homo sapiens) (UniProt P19793). Briefly: qHTS assay to identify small molecule agonists of the RXR signaling pathway (AID 1159527; calls by dose curve; note: nearly all actives have a fitted effect of over 35% in size). Put shortly:
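GeneBLAzer RXR-alpha-UAS-bla HEK 293T cells in 2% charcoal-stripped FBS medium were exposed to compounds for 16 hr at 37 C in agonist mode. Beta-lactamase reporter read as 460/530 nm FRET ratio after 2 hr substrate loading.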

The nature of assay [2]: qHTS assay to identify small molecule agonists of the RXR signaling pathway - cell viability counter screen (AID 1159529). Note: nearly all actives have a fitted effect of over 50% in size. Put shortly: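 RXR-alpha-UAS-bla HEK 293T cells in medium with 2% charcoal-stripped FBS were pre-incubated 5 hr, then compound-treated 16 hr at 37 C. Viability was read by CellTiter-Glo luminescence in the same wells as the beta-lactamase assay, with tetraoctyl ammonium bromide as positive control.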

Assay [3] is described as follows: qHTS assay to identify small molecule antagonists of the retinoid acid receptor (RAR) signaling pathway - cell viability counter screen (AID 1159551). Note: nearly all actives have a fitted effect of over 35% in size. Put shortly:
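Cells (C3RL4) are plated, incubated overnight, dosed with compound in DMSO, then given retinol at 1 uM final. After 6 h at 37 C, CellTiter-Glo is added and luminescence read following 30 min at room temperature.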

The nature of assay [4]: qHTS assay to identify small molecule antagonists of the retinoic acid receptor (RAR) signaling pathway (AID 1159552; note: nearly all actives have a fitted effect of over 50% in size). Put shortly:
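Retinol signaling pathway inhibitors screened in C3RL4 RARE-luciferase reporter cells seeded overnight at 37 C, then compounds added with 1 uM (final) retinol as pathway substrate. After 6 hr at 37 C, luciferase luminescence read after 30 min at room temperature.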

Assay [5] in a line: qHTS assay to identify small molecule agonists of the retinoic acid receptor (RAR) signaling pathway (AID 1159553). The conditions noted are these: C3RL4 RARE luciferase reporter, agonist, 6 h; activation: at 73.3 µM (top of the series). Put shortly: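 Seed C3RL4 reporter cells at 1,000 per well and incubate overnight at 37 C. Add compounds in DMSO, incubate 6 hr. Add luciferase reagent, wait 30 min at room temperature, read luminescence.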

Assay [6] can be described thus: qHTS assay to identify small molecule antagonists of the estrogen related receptor (ERR) signaling pathway from Tox21 library - cell viability counter screen (AID 1224834). Note: nearly all actives have a fitted effect of over 30% in size. Put shortly:
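ERR cells, 2,000/well; 6 h settle at 37 C/5% CO2; pin-tool compound transfer in DMSO; 17.5 h at 37 C; CellTiter-Fluor, 30 min; fluorescence intensity.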

The target in assay [7] is Luciferin 4-monooxygenase (Photinus pyralis) (UniProt P08659). Briefly: qHTS assay to identify small molecule inhibitors of firefly luciferase (AID 1224835). Note: nearly all actives have a fitted effect of over 25% in size. Note: potency is the fitted concentration of half-maximal effect. Put shortly: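 Biochemical qHTS: compounds run as interplate titrations against purified firefly enzyme, with D-luciferin and ATP each at its KM concentration. Light output recorded by CCD imaging.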
Chain of Luciferin 4-monooxygenase (Photinus pyralis) (P08659 whole entry, looked up): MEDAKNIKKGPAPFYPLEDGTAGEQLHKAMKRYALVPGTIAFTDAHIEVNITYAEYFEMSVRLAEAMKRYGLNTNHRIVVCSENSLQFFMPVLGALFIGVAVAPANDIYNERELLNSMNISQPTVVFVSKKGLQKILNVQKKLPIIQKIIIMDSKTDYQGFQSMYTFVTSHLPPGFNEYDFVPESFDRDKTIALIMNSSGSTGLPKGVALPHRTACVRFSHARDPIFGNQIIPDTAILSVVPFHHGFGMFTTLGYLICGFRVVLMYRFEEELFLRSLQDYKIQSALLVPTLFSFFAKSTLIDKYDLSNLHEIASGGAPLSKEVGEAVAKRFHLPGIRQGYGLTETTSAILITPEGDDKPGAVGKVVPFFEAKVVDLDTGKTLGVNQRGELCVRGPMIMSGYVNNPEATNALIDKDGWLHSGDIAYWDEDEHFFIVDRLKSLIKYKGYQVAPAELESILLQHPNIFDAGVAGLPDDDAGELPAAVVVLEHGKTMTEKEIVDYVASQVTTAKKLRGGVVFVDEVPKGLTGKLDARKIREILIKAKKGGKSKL
Assay [8] in a line: qHTS assay to identify small molecule agonists of the constitutive androstane receptor (CAR) signaling pathway - cell viability counter screen (AID 1224836). Note: nearly all actives have a fitted effect of over 45% in size. Put shortly: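 HepG2 cells stably carrying hCAR and a CYP2B6-2.2kb reporter; 15-concentration compounds plus PK11195 (final 0.75 uM), 23 hr at 37 C/5% CO2. Viability read by CellTiter-Fluor fluorescence.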
Assay [9] in a line: qHTS assay to identify small molecule antagonists of the constitutive androstane receptor (CAR) signaling pathway - cell viability counter screen (AID 1224837). Note: nearly all actives have a fitted effect of over 45% in size. Put shortly: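 Viability was measured with CellTiter-Fluor in a HepG2 line carrying stably transfected hCAR and a CYP2B6-2.2kb construct. Cells were exposed for 23 hr at 37 C to 15 compound concentrations with 50 nM CITCO as agonist.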

Inconclusive results are not listed. Unmarked numbers belong to inactive results. Calls of active or inactive are those of the source. Unless noted, calls come from the whole dose curve; as a rule, active = well fitted curve in the direction sought with a large enough effect in the repeat runs; inconclusive = weak or mixed curves; inactive = no such curve, though single readings can be large; an effect the other way counts as inactive or inconclusive.
% is set by controls: 0 for no effect and ±100 for the full control effect.

Chain of Retinoic acid receptor RXR-alpha (Homo sapiens) (P19793 whole entry, looked up): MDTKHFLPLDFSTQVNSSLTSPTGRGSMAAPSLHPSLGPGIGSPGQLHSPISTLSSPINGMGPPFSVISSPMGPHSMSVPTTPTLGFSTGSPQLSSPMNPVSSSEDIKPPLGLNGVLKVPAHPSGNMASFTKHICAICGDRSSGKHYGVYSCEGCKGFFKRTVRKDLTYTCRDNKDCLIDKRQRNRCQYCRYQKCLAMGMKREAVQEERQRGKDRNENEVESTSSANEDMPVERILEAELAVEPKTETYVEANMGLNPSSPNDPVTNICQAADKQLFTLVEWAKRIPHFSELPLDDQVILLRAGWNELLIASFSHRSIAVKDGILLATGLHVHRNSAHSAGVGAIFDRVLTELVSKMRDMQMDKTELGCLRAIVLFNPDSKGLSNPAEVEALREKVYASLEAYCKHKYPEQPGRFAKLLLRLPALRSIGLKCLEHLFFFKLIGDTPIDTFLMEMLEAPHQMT

Consider `CCCCCCCCCCCCOC(C)=O`, for which the Potency entry in assay [1], in [4], in assay [5], in [6], in assay [7] and in [9] was “inactive” each time. Also, the result in assay [2], in assay [3] and in [8] was inactive.
With `CC(=O)N1CCN(c2ccc(O)cc2)CC1`, the Potency result in assay [1], in assay [4], in assay [5], in [6], in assay [7] and in [9] was “inactive” in each case. Moreover, the compound was classed as inactive in assay [2], in [3] and in assay [8].
Regarding `CCCCOC(=O)C(C)OC(=O)CCC` (configuration not stated), the Potency entry in assay [1], in assay [4], in [5], in [6], in assay [7] and in assay [9] was “inactive” in each case. Moreover, the compound was classed as inactive in assay [2], in [3] and in [8].
Consider `CC1CCC(C(C)(C)S)C(=O)C1` (configuration not stated), for which the Potency result in assay [1], in [4], in assay [5], in assay [6], in [7] and in [9] was “inactive” in each case. Further, the outcome in [2], in [3] and in assay [8] was inactive.
Consider `NCCc1ccn[nH]1`, for which the Potency result in [1], in assay [4], in assay [5], in [6], in [7] and in assay [9] was “inactive” in each case. In addition, the compound was called inactive in [2], in assay [3] and in assay [8].
For the compound `CC(=O)/C=C/c1ccco1`, the Potency result in [1], in assay [4], in assay [5], in [6], in assay [7] and in assay [9] was “inactive” throughout. Moreover, the compound was called inactive in assay [2], in [3] and in [8].
For the compound `CCN1CN(CC)CN(CC)C1`, the Potency entry in assay [1], in assay [4], in [5], in [6], in [7] and in assay [9] was “inactive” in each case. For the same compound, the compound was classed as inactive in assay [2], in [3] and in [8].
On to `COc1cc2c3cc1Oc1cc(ccc1O)C[C@@H]1c4c(cc(OC)c(O)c4Oc4ccc(cc4)C[C@@H]3N(C)CC2)CC[N+]1(C)C`, for which the Potency result in assay [1], in assay [4], in [5], in assay [6], in assay [7] and in assay [9] was “inactive” throughout. The result in assay [2], in assay [3] and in [8] was inactive.
For `O=C(O)c1ccc(OCCN2CCCCC2)cc1`, the Potency entry in assay [1], in assay [4], in assay [5], in assay [6], in assay [7] and in assay [9] was “inactive” in each case. Besides, the call in assay [2], in [3] and in assay [8] was inactive.
`CCCCCCCCCCCCCC(=O)OC`: the Potency entry in assay [1], in assay [4], in [5], in [6], in assay [7] and in assay [9] was “inactive” in each case. The result in assay [2], in [3] and in assay [8] was inactive.
On to `CCCCCCCCCCCCC`, for which the Potency entry in assay [1], in assay [4], in assay [5], in assay [6], in assay [7] and in assay [9] was “inactive” in each case. The result in [2], in [3] and in assay [8] was inactive.
Regarding `O=C(Nc1cccc(C2=NCCN2)c1)Nc1cccc(C2=NCCN2)c1`, the activation in assay [1] was 1.97% [at 15.8 µM]. Moreover, the figures for the activity change, negative = cytotoxicity in [2], in assay [3] and in assay [9] were 12.6% [at 15.8 µM], 1.4% [at 19 µM] and 1.51% [at 19 µM], respectively. For the same compound, the activity, negative = inhibition in [4] was 6.53% [at 19 µM]. Further, in assay [5], the Potency result is “inactive”. In addition, the results for the viability change, negative = cytotoxic in [6] and in assay [8] were 1.33% [at 19 µM] and 0.131% [at 19 µM], respectively. The activity change, negative = inhibition in assay [7] was -1.49% [at 23.6 µM].
In the case of `COc1ccc(/C=N/NC(=O)c2ccncc2)cc1OC`, the Potency result in [1], in assay [4], in assay [5], in assay [6], in assay [7] and in assay [9] was “inactive” throughout. Further, the compound was classed as inactive in assay [2], in [3] and in assay [8].
With `CCCCC[Si](OCC)(OCC)OCC`, the Potency entry in [1], in assay [4], in assay [5], in assay [6], in assay [7] and in [9] was “inactive” in each case. Further, the call in [2], in assay [3] and in assay [8] was inactive.
Consider `CC1=CC[C@H](CC=O)C1(C)C`, for which the Potency result in [1], in assay [4], in [5], in assay [6], in assay [7] and in [9] was “inactive” in each case. For the same compound, the compound was classed as inactive in assay [2], in assay [3] and in assay [8].
`CCCCCC(=O)OCC`: the Potency entry in [1], in assay [4], in assay [5], in assay [6], in [7] and in assay [9] was “inactive” throughout. Besides, the outcome in assay [2], in assay [3] and in [8] was inactive.
`C/C=C(\C)C(=O)OCC/C=C\CC`: the Potency result in [1], in assay [4], in [5], in assay [6] and in assay [9] was “inactive” throughout. For the same compound, the result in assay [2], in assay [3] and in assay [8] was inactive. Also, the Potency in [7] is 35.6 µM (active).
Regarding `C[N+](C)(C)CC(O)CCl` (configuration not stated), the Potency entry in [1], in assay [4], in assay [5], in [6], in [7] and in assay [9] was “inactive” in each case. The result in assay [2], in assay [3] and in assay [8] was inactive.
For `O=C1OC(=O)c2cc(Oc3ccc4c(c3)C(=O)OC4=O)ccc21`, the Potency result in assay [1], in assay [4], in assay [5], in [6], in assay [7] and in assay [9] was “inactive” each time. In addition, the result in [2], in assay [3] and in assay [8] was inactive.
In the case of `CCC(O)C(C)(C)C` (configuration not stated), the Potency result in assay [1], in assay [4], in assay [5], in assay [6], in assay [7] and in assay [9] was “inactive” throughout. Further, the result in assay [2], in assay [3] and in assay [8] was inactive.
As to `NS(=O)(=O)c1cc2c(cc1Cl)NC(CC1CCCC1)NS2(=O)=O` (configuration not stated), the Potency result in assay [1], in [4], in assay [5], in assay [6], in [7] and in assay [9] was “inactive” in each case. The outcome in assay [2], in assay [3] and in assay [8] was inactive.
As to `c1ccc(CNc2ncnc3nc[nH]c23)cc1`, the Potency result in assay [1], in [4], in assay [5], in [6] and in assay [7] was “inactive” throughout. In addition, the outcome in [2] and in assay [3] was inactive.
Consider `Cc1cccc(Nc2ccncc2S(=O)(=O)NC(=O)NC(C)C)c1`, for which the Potency entry in assay [1], in [4], in [5], in assay [6], in assay [7] and in [9] was “inactive” throughout. In addition, the outcome in assay [2], in [3] and in assay [8] was inactive.
For the compound `CC(C)c1ccccc1O`, the Potency entry in assay [1], in assay [4], in assay [5], in [6], in [7] and in assay [9] was “inactive” each time. Also, the outcome in [2], in assay [3] and in assay [8] was inactive.
For `CO[Si](CCCS)(OC)OC`, the Potency entry in assay [1], in assay [4], in assay [5], in assay [6], in assay [7] and in assay [9] was “inactive” in each case. For the same compound, the compound was classed as inactive in [2], in [3] and in assay [8].
Take `Cc1ccccc1C`: the Potency result in assay [1], in [4], in assay [5], in assay [6], in assay [7] and in [9] was “inactive” in each case. Moreover, the outcome in assay [2], in [3] and in [8] was inactive.
